Assay results taken from PubChem BioAssay AID1224856 (National Center for Advancing Translational Sciences (NCATS), 2016).
Results filed as inconclusive are left out. Entries that show only a call come without a potency. The source made the active and inactive calls. Calls come from the whole dose curve; as a rule, active = well fitted curve in the direction sought with a large enough effect; inconclusive = small, poorly fitted or top-dose-only effect, or another doubt; inactive = no such curve, though single readings can be large or run the other way.

Assay: Cell viability assay for measurement of the protective activity of small molecules against cell death caused by Zika virus infection in human astrocytes
Details: human astrocytes ZIKV-induced death, ATP luminescence, 72 h; series mostly up to 46.1 µM
In short: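 Protection against Zika-induced death was measured in human astrocytes infected at 2 FFU/cell one hour after compound addition. After 72 h at 37 °C, ATP luminescence was read and converted to percent inhibition of the viability decrease.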

| SMILES | Potency |
| --- | --- |
| O=C(OCc1ccccc1)c1ccc(O)cc1 | inactive |
| COCCn1c2c([n+](Cc3cnccn3)c1C)C(=O)c1ccccc1C2=O | inactive |
| CCCSc1ccc2nc(NC(=O)OC)[nH]c2c1 | inactive |
| O=c1oc2cc(O)ccc2s1 | inactive |
| CCC(C(=O)O)c1ccc(N2Cc3ccccc3C2=O)cc1 (stereo unspecified) | inactive |
| N#CC1(c2ccc(NC(=O)c3cccnc3NCc3ccncc3)cc2)CCCC1 | inactive |
| C[C@@H](N)c1ccc(C(=O)Nc2ccnc3[nH]ccc23)cc1 | inactive |
| O=C(c1ccccc1)c1ccc2n1CCC2C(=O)O (stereo unspecified) | inactive |
| O=C(Nc1cc2cc[nH]c2cn1)c1ccccc1 | inactive |
| Oc1ccc(/C=C/c2cc(O)cc(O)c2)cc1 | inactive |
| Nc1ccc(O)c(C(=O)O)c1 | inactive |
| Cc1[nH]c(C=C2C(=O)Nc3ccccc32)c(C)c1CCC(=O)O | inactive |
| CCCS(=O)c1ccc2nc(NC(=O)OC)[nH]c2c1 (stereo unspecified) | inactive |
| COc1ccc(-c2coc3cc(O)ccc3c2=O)cc1 | inactive |
| CC(=Cc1ccccc1)C=C1SC(=S)N(CC(=O)O)C1=O | inactive |
| O=C(Oc1ccccc1)c1cccc(C(=O)Oc2ccccc2)c1 | inactive |
| O=C(Nc1ncc([N+](=O)[O-])s1)c1cccs1 | inactive |
| Cc1ccc2c(n1)Oc1ccc(C(C)C(=O)OCC(=O)N(C)C)cc1C2 (stereo unspecified) | inactive |
| CN(C)c1ccc(N=NS(=O)(=O)O)cc1 | inactive |
| CC1(C)OC2=C(C(=O)c3ccccc3C2=O)[C@H](NCc2ccccc2)[C@H]1O | inactive |
| Cc1ccc(O)c(-n2nc3ccccc3n2)c1 | inactive |
| CC(C(=O)O)c1ccc(C(=O)c2ccccc2)s1 (stereo unspecified) | inactive |
| Cc1c(NC(=O)c2ccc(C(C)(C)C)cc2)cccc1-c1cn(C)c(=O)c(Nc2ccc(C(=O)N3CCOCC3)cc2)n1 | inactive |
| CC(O)CN1CCN(CC(=O)[O-])CCN(CC(=O)[O-])CCN(CC(=O)[O-])CC1.[Gd+3] (stereo unspecified) | inactive |
| O=C(O)CCC(=O)c1ccc(-c2ccccc2)cc1 | inactive |
| CCN1CCC(n2cc(CNc3cc(Cl)c4ncc(C#N)c(Nc5ccc(F)c(Cl)c5)c4c3)nn2)CC1 | inactive |
